# According to PubChem BioAssay (NCATS):
# Records with an inconclusive call do not appear. A call without a number means that no potency is given here. Active and inactive are the calls of the source. Calls follow the shape of the dose curve; as a rule, active = well fitted curve in the direction sought with a large enough effect; inconclusive = small, poorly fitted or top-dose-only effect, or another doubt; inactive = no such curve, though single readings can be large; an effect the other way counts as inactive or inconclusive.
# Assays:
# [1] = Quantitative High-Throughput drug screen in 47 multiple myeloma cell lines against the NCATS MIPE library collection: Karpas620_DSMZ cell viability assay (AID 1918959); also: nearly all actives have a fitted effect of over 30% in size; also: potency is read from the fitted curve at half-maximal effect
# Method in brief: (§1)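 Viability readout: CellTiter-Glo luminescence following 5 min room-temperature incubation with reagent. Prior exposure: 48 h, 37C, humidified 5% CO2, 500 cells per well.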
# [2] = Quantitative High-Throughput drug screen in 47 multiple myeloma cell lines against the NCATS MIPE library collection: KMM1_JCRB cell viability assay (AID 1918960); also: nearly all actives have a fitted effect of over 30% in size; also: potency is read from the fitted curve at half-maximal effect
# Method in brief: (§2)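 ATP readout (CellTiter-Glo), 48 h drug incubation, 37 °C/5% CO2, 500 cells per well; normalisation to DMSO (100%) and media-only (0%) controls.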
# [3] = Quantitative High-Throughput drug screen in 47 multiple myeloma cell lines against the NCATS MIPE library collection: JIM3_ECACC cell viability assay (AID 1918963; also: nearly all actives have a fitted effect of over 35% in size; also: potency is read from the fitted curve at half-maximal effect)
# Method in brief: as §1
# [4] = Quantitative High-Throughput drug screen in 47 multiple myeloma cell lines against the NCATS MIPE library collection: H1112_PLB cell viability assay (AID 1918967; also: nearly all actives have a fitted effect of over 30% in size; also: potency is read from the fitted curve at half-maximal effect)
# Method in brief: (§3)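 Luminescent ATP measurement with CellTiter-Glo gives viability, scaled between DMSO-only wells (100%) and media-only wells (0%). Cells, 500 per well, faced library compounds for 48 hours at 37C.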
# [5] = Quantitative High-Throughput drug screen in 47 multiple myeloma cell lines against the NCATS MIPE library collection: KMS12BM_JCRB cell viability assay (AID 1918971); also: nearly all actives have a fitted effect of over 35% in size; also: potency is read from the fitted curve at half-maximal effect
# Method in brief: (§4)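 Steps: seed 500 cells per well; pin-transfer MIPE 4.0 library; incubate 48 h at 37C, 5% CO2, humidified; add CellTiter-Glo, 5 min room temperature; read luminescence.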
# [6] = Quantitative High-Throughput drug screen in 47 multiple myeloma cell lines against the NCATS MIPE library collection: KMS12PE_JCRB cell viability assay (AID 1918972); also: nearly all actives have a fitted effect of over 30% in size; also: potency is read from the fitted curve at half-maximal effect
# Method in brief: (§5)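 Approved and investigational drugs from MIPE 4.0 were added by pin tool to 500 cells per well. After 48 hours at 37C, ATP-based CellTiter-Glo luminescence indicated remaining viability.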
# [7] = Quantitative High-Throughput drug screen in 47 multiple myeloma cell lines against the NCATS MIPE library collection: KMS20_JCRB cell viability assay (AID 1918973); also: nearly all actives have a fitted effect of over 45% in size; also: potency is read from the fitted curve at half-maximal effect
# Method in brief: as §3
# [8] = Quantitative High-Throughput drug screen in 47 multiple myeloma cell lines against the NCATS MIPE library collection: KMS26_JCRB cell viability assay (AID 1918975); also: nearly all actives have a fitted effect of over 45% in size; also: potency is read from the fitted curve at half-maximal effect
# Method in brief: as §4
# [9] = Quantitative High-Throughput drug screen in 47 multiple myeloma cell lines against the NCATS MIPE library collection: MMM1_PLB cell viability assay (AID 1918976); also: potency is read from the fitted curve at half-maximal effect; nearly all actives have a fitted effect of over 35% in size
# Method in brief: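 MIPE 4.0 approved/investigational drugs; 500 cells/well; 48 h 37 °C humidified 5% CO2; CTG luminescence readout; DMSO = 100%, media = 0% viability.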
# [10] = Quantitative High-Throughput drug screen in 47 multiple myeloma cell lines against the NCATS MIPE library collection: JIM1_ECACC cell viability assay (AID 1918964)
# Method in brief: as §3
# [11] = Quantitative High-Throughput drug screen in 47 multiple myeloma cell lines against the NCATS MIPE library collection: JJN3_DSMZ cell viability assay (AID 1918966; also: nearly all actives have a fitted effect of over 50% in size; also: potency is read from the fitted curve at half-maximal effect)
# Method in brief: as §3
# [12] = Quantitative High-Throughput drug screen in 47 multiple myeloma cell lines against the NCATS MIPE library collection: ARP1_JJKsccF8 cell viability assay (AID 1918928; also: nearly all actives have a fitted effect of over 40% in size; also: potency is read from the fitted curve at half-maximal effect)
# Method in brief: as §2
# [13] = Quantitative High-Throughput drug screen in 47 multiple myeloma cell lines against the NCATS MIPE library collection: INA6_PLB cell viability assay (AID 1918965; also: nearly all actives have a fitted effect of over 55% in size; also: potency is read from the fitted curve at half-maximal effect)
# Method in brief: as §5
# [14] = Quantitative High-Throughput drug screen in 47 multiple myeloma cell lines against the NCATS MIPE library collection: KMS27_JCRB cell viability assay (AID 1918970); also: nearly all actives have a fitted effect of over 30% in size; also: potency is read from the fitted curve at half-maximal effect
# Method in brief: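 ATP-based viability (CellTiter-Glo luminescence) is measured in cells treated 48 h with approved and investigational drugs at 37 °C. Controls are DMSO-only wells for full viability and media-only wells for none.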
# [15] = Quantitative High-Throughput drug screen in 47 multiple myeloma cell lines against the NCATS MIPE library collection: Karpas417_ECACC cell viability assay (AID 1918961); settings: Karpas417 myeloma viability, CellTiter-Glo ATP luminescence, 48 h; viability (% of DMSO): at 45.8 µM (top of the series); also: potency is read from the fitted curve at half-maximal effect
# Method in brief: as §5
# [16] = Quantitative High-Throughput drug screen in 47 multiple myeloma cell lines against the NCATS MIPE library collection: Karpas25_ECACC cell viability assay (AID 1918968; also: nearly all actives have a fitted effect of over 35% in size; also: potency is read from the fitted curve at half-maximal effect)
# Method in brief: as §3
# [17] = Quantitative High-Throughput drug screen in 47 multiple myeloma cell lines against the NCATS MIPE library collection: KMS21BM_JCRB cell viability assay (AID 1918974); settings: ATP luminescence, 48 h; viability: at 45.8 µM (top of the series); also: potency is read from the fitted curve at half-maximal effect
# Method in brief: as §3
# [18] = Quantitative High-Throughput drug screen in 47 multiple myeloma cell lines against the NCATS MIPE library collection: ARD_JJKsccE7 cell viability assay (AID 1918929)
# Method in brief: as §3
# [19] = Quantitative High-Throughput drug screen in 47 multiple myeloma cell lines against the NCATS MIPE library collection: KHM11_PLB cell viability assay (AID 1918962); also: nearly all actives have a fitted effect of over 35% in size
# Method in brief: as §1
smiles,measurement,setting,value
CC(O)=C(C#N)C(=O)Nc1cc(Br)ccc1Br,Potency,[1],5.26 µM (active)
same,Potency,[2],inactive
same,Potency,[3],inactive
same,Potency,[4],0.935 µM (active)
same,Potency,[5],20.9 µM (active)
same,Potency,[6],5.9 µM (active)
same,Potency,[7],6.62 µM (active)
same,Potency,[8],18.7 µM (active)
same,Potency,[9],16.6 µM (active)
C[C@]12COC(=O)C[C@@H]1CC[C@@H]1[C@H]2CC[C@@]2(C)[C@H]1CC[C@]2(C)O,Potency,[1],inactive
same,Potency,[2],inactive
same,Potency,[10],inactive
same,Potency,[11],inactive
same,Potency,[4],inactive
same,Potency,[6],inactive
same,Potency,[7],inactive
same,Potency,[8],inactive
O=C(Oc1ccc([N+](=O)[O-])cc1)N1CCC(C(O)(c2ccc3c(c2)OCO3)c2ccc3c(c2)OCO3)CC1,Potency,[12],inactive
same,Potency,[3],8.33 µM (active)
same,Potency,[13],10.5 µM (active)
same,Potency,[4],10.5 µM (active)
same,Potency,[14],inactive
same,Potency,[8],inactive
CC(=O)N(C)c1cccc(-c2ccnc3c(C(=O)c4cccs4)cnn23)c1,Potency,[15],23.5 µM (active)
same,Potency,[3],inactive
same,Potency,[13],14.8 µM (active)
same,Potency,[4],inactive
same,Potency,[16],inactive
same,Potency,[14],20.9 µM (active)
same,Potency,[5],inactive
same,Potency,[17],inactive
same,Potency,[8],inactive
same,Potency,[9],2.96 µM (active)
N#C[C@H](O[C@@H]1O[C@H](CO[C@@H]2O[C@H](CO)[C@H](O)[C@H](O)[C@H]2O)[C@H](O)[C@H](O)[C@H]1O)c1ccccc1,Potency,[1],9.35 µM (active)
same,Potency,[13],13.2 µM (active)
same,Potency,[11],18.7 µM (active)
same,Potency,[4],26.4 µM (active)
same,Potency,[16],18.7 µM (active)
same,Potency,[5],20.9 µM (active)
same,Potency,[6],7.43 µM (active)
same,Potency,[7],18.7 µM (active)
same,Potency,[8],20.9 µM (active)
same,Potency,[9],23.5 µM (active)
c1ccc(CCCN2CCN(CCOC(c3ccccc3)c3ccccc3)CC2)cc1,Potency,[1],inactive
same,Potency,[2],inactive
same,Potency,[3],20.9 µM (active)
same,Potency,[13],20.9 µM (active)
same,Potency,[11],20.9 µM (active)
same,Potency,[4],26.4 µM (active)
same,Potency,[16],10.5 µM (active)
same,Potency,[6],inactive
same,Potency,[7],13.2 µM (active)
same,Potency,[8],26.4 µM (active)
same,Potency,[9],18.7 µM (active)
CC1=NN=C(c2ccc(N)cc2)c2cc3c(cc2C1)OCO3,Potency,[12],inactive
same,Potency,[1],20.9 µM (active)
same,Potency,[15],20.9 µM (active)
same,Potency,[3],inactive
same,Potency,[13],inactive
same,Potency,[11],inactive
same,Potency,[4],inactive
same,Potency,[17],14.8 µM (active)
same,Potency,[8],inactive
C[C@@H]1CC[C@H]2[C@@H](C)C(=O)O[C@@H]3O[C@@]4(C)CC[C@H]1[C@]32OO4,Potency,[12],0.332 µM (active)
same,Potency,[18],inactive
same,Potency,[1],5.9 µM (active)
same,Potency,[2],inactive
same,Potency,[3],1.48 µM (active)
same,Potency,[13],1.18 µM (active)
same,Potency,[11],0.0132 µM (active)
same,Potency,[16],0.469 µM (active)
same,Potency,[6],inactive
same,Potency,[17],inactive
same,Potency,[8],11.8 µM (active)
C[C@](O)(COc1ccc(C#N)cc1)C(=O)Nc1ccc(C#N)c(C(F)(F)F)c1,Potency,[12],inactive
same,Potency,[15],23.5 µM (active)
same,Potency,[11],inactive
same,Potency,[16],18.7 µM (active)
CCCC[N+]1(C)[C@H]2CC(OC(=O)[C@H](CO)c3ccccc3)C[C@H]1[C@H]1O[C@H]12 (stereo partly specified),Potency,[18],inactive
same,Potency,[1],inactive
same,Potency,[2],inactive
same,Potency,[3],inactive
same,Potency,[10],inactive
same,Potency,[13],2.35 µM (active)
same,Potency,[11],inactive
same,Potency,[4],inactive
same,Potency,[16],inactive
same,Potency,[14],inactive
same,Potency,[6],inactive
same,Potency,[8],inactive
C[C@]12CC[C@H]3[C@@H](CCC4=CC(=O)CC[C@@]43C)[C@H]1CC[C@H]2OC(=O)CCC1CCCC1,Potency,[1],inactive
same,Potency,[2],inactive
same,Potency,[16],inactive
same,Potency,[14],inactive
same,Potency,[6],inactive
same,Potency,[9],23.5 µM (active)
O=C(N[C@H]1CN2CCC1CC2)c1ccc(Cl)cc1,Potency,[1],inactive
same,Potency,[2],inactive
same,Potency,[19],inactive
same,Potency,[5],inactive
same,Potency,[17],37.2 µM (active)
same,Potency,[8],inactive
CN[C@@H]1Cc2cccc3[nH]c(=O)n(c23)C1,Potency,[1],inactive
same,Potency,[2],inactive
same,Potency,[13],inactive
same,Potency,[11],inactive
same,Potency,[16],inactive
same,Potency,[8],inactive
same,Potency,[9],5.26 µM (active)
CO[C@H]1CCC(O[C@H]2C[C@H]([C@]3(C)CC[C@]4(C[C@H](O)[C@@H](C)[C@@H]([C@@H](C)C=C(C)C(=O)[C@H](C)C[C@H](C)C(=O)O)O4)O3)O[C@]3(O[C@@H]([C@H]4O[C@@](O)(CO)[C@H](C)C[C@H]4C)C[C@H]3C)[C@H]2C)O[C@H]1C (stereo partly specified),Potency,[12],1.18 µM (active)
same,Potency,[1],0.264 µM (active)
same,Potency,[2],0.187 µM (active)
same,Potency,[3],0.526 µM (active)
same,Potency,[13],0.526 µM (active)
same,Potency,[11],0.526 µM (active)
same,Potency,[4],0.662 µM (active)
same,Potency,[5],0.0833 µM (active)
same,Potency,[7],0.235 µM (active)
same,Potency,[8],0.372 µM (active)
same,Potency,[9],1.66 µM (active)
O=S(=O)(CC1CS1)c1ccc(Oc2ccccc2)cc1 (stereo unspecified),Potency,[18],inactive
same,Potency,[2],5.9 µM (active)
same,Potency,[15],9.35 µM (active)
same,Potency,[3],16.6 µM (active)
same,Potency,[10],inactive
same,Potency,[13],14.8 µM (active)
same,Potency,[11],11.8 µM (active)
same,Potency,[6],3.72 µM (active)
same,Potency,[7],14.8 µM (active)
same,Potency,[8],26.4 µM (active)
same,Potency,[9],16.6 µM (active)
O=C1CCC[C@@H]2[C@H]3CCCN4CCC[C@@H](CN12)[C@@H]34,Potency,[1],inactive
same,Potency,[10],inactive
same,Potency,[13],inactive
same,Potency,[4],inactive
same,Potency,[8],inactive
